# Results filed as inconclusive are left out. The source made the active and inactive calls. How the source made its calls: active means hit-call score of the fitted dose curve at least 0.9, where 1 is the maximum; inconclusive means response in the unintended direction; inactive means score below 0.9.
# Tests used:
# [1] = system: rat Adrenergic, Alpha 1B Receptor (Adra1B), gene 24173; experiment: NVS_GPCR_rAdra1B: NovaScreen (NVS) G Protein-Coupled Receptor Assay for rat Adrenergic, Alpha 1B Receptor (Adra1B) (AID 2283297)
# Outline: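 Rat liver membranes, radioligand displacement with filter-based scintillation detection, 1 h incubation. Primary screen in duplicate at 25 uM; actives retested in concentration series; activity relative to DMSO.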
# [2] = molecular target: rat Adrenergic Receptor, Beta (Adrb), Non-selective Binding, Adrb1 (gene 24925) (UniProt P18090); experiment: NVS_GPCR_rAdrb_NonSelective: NovaScreen (NVS) G Protein-Coupled Receptor Assay for rat Adrenergic Receptor, Beta (Adrb), Non-selective Binding (AID 2283298)
# rat Adrenergic Receptor, Beta (Adrb), Non-selective Binding, Adrb1 (gene 24925), sequence (P18090 whole entry, looked up): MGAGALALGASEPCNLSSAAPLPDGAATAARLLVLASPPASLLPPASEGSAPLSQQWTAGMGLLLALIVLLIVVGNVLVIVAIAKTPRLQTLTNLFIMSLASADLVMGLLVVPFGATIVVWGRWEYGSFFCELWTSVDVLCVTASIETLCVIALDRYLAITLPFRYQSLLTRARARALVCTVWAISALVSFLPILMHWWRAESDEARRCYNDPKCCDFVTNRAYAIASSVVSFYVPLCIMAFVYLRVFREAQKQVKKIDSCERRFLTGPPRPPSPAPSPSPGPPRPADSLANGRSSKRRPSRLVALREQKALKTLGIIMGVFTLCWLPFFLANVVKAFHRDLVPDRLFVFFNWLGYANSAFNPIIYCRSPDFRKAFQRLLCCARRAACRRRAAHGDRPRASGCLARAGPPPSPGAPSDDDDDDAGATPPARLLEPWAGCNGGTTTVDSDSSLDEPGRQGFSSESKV
# Protocol: (§1) NVS_GPCR_rAdrb_NonSelective is a biochemical, single-readout assay that uses extracted gene-proteins from Rat cortical membranes in a tissue-based cell-free assay. Measurements were taken 1 hour after chemical dosing in a 48-well plate.NVS_GPCR_rAdrb_NonSelective is one of one assay component(s) measured or calculated from the NVS_GPCR_rAdrb_NonSelective assay. It is designed to make measurements of radioligand binding, a form of binding reporter, as detected with scintillation counting signals by Filter-based radiodetection technology.Data from the assay component NVS_GPCR_rAdrb_NonSelective was analyzed into 1 assay endpoint. This assay endpoint, NVS_GPCR_rAdrb_NonSelective, was analyzed in the positive analysis fitting direction relative to DMSO as the negative control and baseline of activity. Using a type of binding reporter, loss-of-signal activity can be used to understand changes in the binding as they relate to the gene Adrb1. Furthermore, this assay endpoint can be referred to as a primary readout, because the performed assay has only produced 1 assay endpoint. To generalize the intended target to other relatable targets, this assay endpoint is annotated to the gpcr intended target family, where the subfamily is rhodopsin-like receptor. […]
# [3] = molecular target: rat Adrenergic Receptor, Alpha 2 (Adra2), Non-selective Binding, Adra2a (gene 25083) (UniProt P22909); experiment: NVS_GPCR_rAdra2_NonSelective: NovaScreen (NVS) G Protein-Coupled Receptor Assay for rat Adrenergic Receptor, Alpha 2 (Adra2), Non-selective Binding (AID 2283299)
# rat Adrenergic Receptor, Alpha 2 (Adra2), Non-selective Binding, Adra2a (gene 25083), sequence (P22909 whole entry, looked up): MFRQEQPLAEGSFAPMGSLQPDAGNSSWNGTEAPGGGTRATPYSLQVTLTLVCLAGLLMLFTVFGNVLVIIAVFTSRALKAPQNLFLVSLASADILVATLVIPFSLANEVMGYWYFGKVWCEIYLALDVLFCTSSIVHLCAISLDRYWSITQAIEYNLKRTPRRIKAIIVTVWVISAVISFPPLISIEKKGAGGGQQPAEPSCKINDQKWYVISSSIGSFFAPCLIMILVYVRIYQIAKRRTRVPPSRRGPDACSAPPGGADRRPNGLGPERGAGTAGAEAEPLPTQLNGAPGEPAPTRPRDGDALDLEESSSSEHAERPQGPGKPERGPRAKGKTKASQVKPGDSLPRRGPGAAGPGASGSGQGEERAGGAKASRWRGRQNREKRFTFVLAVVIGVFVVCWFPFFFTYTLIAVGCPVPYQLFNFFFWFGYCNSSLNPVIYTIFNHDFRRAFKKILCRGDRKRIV
# Outline: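 Rat cortical membranes, radioligand competitive displacement read by filter-based scintillation counting 1.25 hours after dosing. Primary screen in duplicate at 25 uM; actives followed up in concentration series.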
# [4] = molecular target: rat Gamma-Aminobutyric Acid Type B Receptor (GABBR), Gabbr1 (gene 81657) (UniProt Q9Z0U4); experiment: NVS_GPCR_rGABBR: NovaScreen (NVS) G Protein-Coupled Receptor Assay for rat Gamma-Aminobutyric Acid Type B Receptor (GABBR) (AID 2283301)
# rat Gamma-Aminobutyric Acid Type B Receptor (GABBR), Gabbr1 (gene 81657), sequence (Q9Z0U4 whole entry, looked up): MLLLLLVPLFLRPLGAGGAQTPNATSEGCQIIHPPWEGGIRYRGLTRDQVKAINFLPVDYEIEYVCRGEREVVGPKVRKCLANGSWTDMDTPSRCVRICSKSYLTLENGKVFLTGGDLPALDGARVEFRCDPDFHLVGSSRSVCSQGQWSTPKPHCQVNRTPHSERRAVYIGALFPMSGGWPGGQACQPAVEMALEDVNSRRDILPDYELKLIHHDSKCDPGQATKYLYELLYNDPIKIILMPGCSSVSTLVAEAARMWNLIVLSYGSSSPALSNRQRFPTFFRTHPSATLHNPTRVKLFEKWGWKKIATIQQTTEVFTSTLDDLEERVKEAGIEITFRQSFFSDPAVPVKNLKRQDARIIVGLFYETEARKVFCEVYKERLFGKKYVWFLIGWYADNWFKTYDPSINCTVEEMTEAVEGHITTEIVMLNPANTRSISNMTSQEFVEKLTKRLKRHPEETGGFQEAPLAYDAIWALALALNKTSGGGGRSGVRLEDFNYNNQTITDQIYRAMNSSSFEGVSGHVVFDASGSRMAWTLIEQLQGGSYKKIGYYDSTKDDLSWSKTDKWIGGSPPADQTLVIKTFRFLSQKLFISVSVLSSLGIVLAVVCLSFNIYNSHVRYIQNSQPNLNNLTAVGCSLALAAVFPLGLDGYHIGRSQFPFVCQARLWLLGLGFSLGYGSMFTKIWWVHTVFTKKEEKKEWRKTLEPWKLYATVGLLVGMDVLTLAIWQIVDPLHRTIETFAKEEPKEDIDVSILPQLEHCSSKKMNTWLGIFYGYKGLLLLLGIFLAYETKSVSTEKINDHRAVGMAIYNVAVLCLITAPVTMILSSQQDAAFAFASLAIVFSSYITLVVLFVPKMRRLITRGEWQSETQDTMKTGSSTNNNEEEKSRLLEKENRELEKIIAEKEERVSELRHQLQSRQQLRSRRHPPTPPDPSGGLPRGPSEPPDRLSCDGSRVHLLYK
# Protocol: as §1, with “NVS_GPCR_rGABBR” for “NVS_GPCR_rAdrb_NonSelective”, “96-well plate.NVS_GPCR_rGABBR” for “48-well plate.NVS_GPCR_rAdrb_NonSelective”, “NVS_GPCR_rGABBR,” for “NVS_GPCR_rAdrb_NonSelective,”, “Gabbr1.” for “Adrb1.”, “metabotropic glutamate” for “rhodopsin-like”
# [5] = molecular target: rat Glutamate Metabotropic Receptor 5 (MGluR5), Grm5 (gene 24418) (UniProt P31424); experiment: NVS_GPCR_rmMGluR5: NovaScreen (NVS) G Protein-Coupled Receptor Assay for rat Glutamate Metabotropic Receptor 5 (MGluR5) (AID 2283307)
# rat Glutamate Metabotropic Receptor 5 (MGluR5), Grm5 (gene 24418), sequence (P31424 whole entry, looked up): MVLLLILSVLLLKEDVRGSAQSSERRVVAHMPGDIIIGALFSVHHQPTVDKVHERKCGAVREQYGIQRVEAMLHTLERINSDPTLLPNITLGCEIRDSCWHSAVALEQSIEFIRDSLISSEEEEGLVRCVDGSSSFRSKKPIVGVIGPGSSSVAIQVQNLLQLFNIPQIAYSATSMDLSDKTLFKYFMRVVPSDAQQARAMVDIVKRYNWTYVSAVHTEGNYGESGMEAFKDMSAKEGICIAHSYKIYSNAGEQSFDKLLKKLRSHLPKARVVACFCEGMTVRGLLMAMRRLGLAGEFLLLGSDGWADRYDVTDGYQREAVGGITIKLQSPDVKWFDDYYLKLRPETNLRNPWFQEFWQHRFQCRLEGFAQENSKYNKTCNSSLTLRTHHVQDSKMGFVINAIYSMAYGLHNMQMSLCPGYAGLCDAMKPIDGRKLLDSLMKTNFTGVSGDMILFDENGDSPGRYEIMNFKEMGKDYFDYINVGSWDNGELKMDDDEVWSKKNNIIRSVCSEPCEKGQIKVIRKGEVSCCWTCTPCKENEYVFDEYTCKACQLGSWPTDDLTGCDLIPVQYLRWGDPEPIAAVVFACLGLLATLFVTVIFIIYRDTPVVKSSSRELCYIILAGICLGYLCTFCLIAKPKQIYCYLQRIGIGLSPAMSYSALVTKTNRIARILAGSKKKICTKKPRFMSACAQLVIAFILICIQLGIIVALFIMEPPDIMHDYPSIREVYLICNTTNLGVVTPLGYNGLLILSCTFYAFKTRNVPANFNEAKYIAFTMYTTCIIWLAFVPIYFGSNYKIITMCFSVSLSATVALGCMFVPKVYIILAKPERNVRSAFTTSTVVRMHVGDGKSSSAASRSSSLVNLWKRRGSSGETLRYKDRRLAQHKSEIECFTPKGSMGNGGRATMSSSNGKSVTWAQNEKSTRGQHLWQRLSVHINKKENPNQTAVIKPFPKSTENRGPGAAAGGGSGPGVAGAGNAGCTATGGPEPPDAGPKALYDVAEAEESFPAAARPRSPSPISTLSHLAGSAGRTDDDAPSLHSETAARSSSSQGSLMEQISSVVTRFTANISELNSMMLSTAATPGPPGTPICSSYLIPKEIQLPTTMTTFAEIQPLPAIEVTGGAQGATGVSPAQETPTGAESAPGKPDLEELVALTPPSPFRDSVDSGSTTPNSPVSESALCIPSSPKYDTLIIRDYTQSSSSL
# Outline: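 Rat whole-brain membrane preparation; filter-based radioligand binding read by scintillation counting, 1.5 h after dosing. Single-point screen at 25 uM in duplicate; hits over threshold (e.g. 30% inhibition) retested in concentration-response up to 50 uM; loss of signal vs DMSO.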
structure (smiles),measurement,setting,value
Fc1ccc(Oc2ccnc3cc(Cl)cc(Cl)c23)cc1,outcome,[1],inactive
CCOP(=S)(OCC)SCn1c(=O)oc2cc(Cl)ccc21,outcome,[1],inactive
CON(C)C(=O)Nc1ccc(Cl)c(Cl)c1,outcome,[2],inactive
CCNc1nc(Cl)nc(NCC)n1,outcome,[2],inactive
O=C(Nc1ccccc1)Nc1ccnc(Cl)c1,AC50,[3],9.64 µM (active)
CC1COC(Cn2cncn2)(c2ccc(Oc3ccc(Cl)cc3)cc2Cl)O1 (stereo not drawn),AC50,[3],2.28 µM (active)
COc1nc(C)nc(NC(=O)NS(=O)(=O)c2ccccc2Cl)n1,outcome,[4],inactive
CCCCOC(=O)c1ccccc1C(=O)OCCCC,outcome,[5],inactive
